Assay results reported in article PMC5540273 (PLoS ONE, 2017).

How the values were obtained:
Conditions in all cases: concentration: 1 μM, replicates: in singlicate; n = 1
HASPIN = test system: T1, HASPIN
T1 construct: gene GSG2

HCK = test system: HCK
HIPK1 = test system: HIPK1
HIPK2 = test system: HIPK2
HIPK3 = test system: HIPK3
HIPK4 = test system: HIPK4
HPK1 = test system: HPK1
HUNK = test system: HUNK
ICK = test system: ICK
IGF1R = test system: IGF1R
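Also: KINOMEscan kinase panel screen.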

| SMILES | %Inh (HASPIN) | %Inh (HCK) | %Inh (HIPK1) | %Inh (HIPK2) | %Inh (HIPK3) | %Inh (HIPK4) | %Inh (HPK1) | %Inh (HUNK) | %Inh (ICK) | %Inh (IGF1R) |
| --- | --- | --- | --- | --- | --- | --- | --- | --- | --- | --- |
| Cc1cc(-c2c(-c3ccc(F)cc3)ncn2CCCN2CCOCC2)nc(N)n1 [SB-222517] | 0% | 27% | 44% | 0% | 18% | 0% | 12% | 0% | 0% | 10% |
| Cc1ccc(O)cc1Nc1ccnc2cc(-c3ccc(CN4CCCCC4)o3)ccc12 [GW557777] | 0% | 99.4% | 0% | 0% | 0% | 0% | 37% | 32% | 0% | 0% |
| Cl.O=C(Nc1ccc(Oc2ccc3[nH]c(NC(=O)c4ccco4)nc3c2)cc1)Nc1cc(C(F)(F)F)ccc1F [GW683134] | 0% | 58% | 0% | 0% | 11% | 88% | 40% | 0% | 0% | 17% |
| Cl.Cl.NCC(NC(=O)c1cc(-c2cccnc2)c(-c2ccnc3[nH]ccc23)s1)c1ccccc1 (stereo not drawn) [GSK1323434] | 96.4% | 0% | 69% | 67% | 86% | 64% | 59% | 0% | 4% | 0% |
| N#Cc1cnc2cc(-c3cnc(CNCCN4CCOCC4)s3)ccc2c1Nc1ccc(Oc2ccccc2)cc1 [GW664114] | 0% | 99% | 0% | 0% | 17% | 0% | 89% | 12% | 0% | 17% |
| Cn1cc(-c2ccc3c(c2)CCN3C(=O)Cc2cc(F)cc(C(F)(F)F)c2)c2c(N)ncnc21 [GSK2635225] | 9% | 0% | 16% | 0% | 17% | 13% | 31% | 9% | 0% | 30% |
| CN(c1ccc2c(c1)nc(NCc1ccccc1)n2C)c1ccnc(Nc2ccc(CS(C)(=O)=O)cc2)n1.Cl [GW811603] | 3% | 49% | 41% | 46% | 0% | 38% | 72% | 0% | 29% | 6% |
| Cn1cc(-c2cnc(N)c3c(-c4ccc5c(c4)CCN5C(=O)Cc4ccccc4)csc23)cn1 [GSK2593074] | 0% | 86% | 21% | 0% | 7% | 0% | 94% | 0% | 100% | 0% |
| O=C(O)C(F)(F)F.O=c1[nH]ccc2nc(N[C@@H]3CCNC3)nc(Nc3cc(Cl)cc(Cl)c3)c12 [GSK2188764] | 86% | 0% | 27% | 6% | 54% | 0% | 95.7% | 0% | 12% | 0% |
| Cc1ccc(O)cc1Nc1ccnc2ccc(C(C)(C)C)cc12 [GW856805] | 44% | 93.8% | 20% | 0% | 28% | 0% | 0% | 0% | 37% | 0% |
| CC(C)c1nc(-c2cccc(NS(=O)(=O)c3c(F)cccc3F)c2)c(-c2ccnc(Nc3ccc(N4CCOCC4)nc3)n2)s1.Cl [GSK1723980] | 0% | 98.3% | 93.2% | 57% | 69% | 83% | 55% | 0% | 32% | 0% |
| O=C(Nc1n[nH]c2nc(-c3ccccc3O)ccc12)C1CC1 [SB-711880] | 0% | 0% | 27% | 7% | 0% | 0% | 0% | 0% | 26% | 0% |
| COc1cccc(NC(=O)NCCNc2ccnc(Nc3ccc(F)cc3)n2)c1 [GSK1379879] | 0% | 0% | 0% | 0% | 7% | 0% | 34% | 11% | 10% | 0% |
| COc1cc(Nc2ccnc3cc(-c4ccncc4)ccc23)cc(OC)c1OC.Cl [GW494610] | 40% | 83% | 0% | 0% | 13% | 0% | 0% | 52% | 0% | 0% |
| Cc1ccc(NC(=O)c2ccnc(N3CCCCC3)c2)cc1-c1ccc(C(=O)NCC2CC2)cc1 [GW775610] | 0% | 0% | 11% | 9% | 0% | 0% | 24% | 0% | 25% | 0% |
| Nc1ncc(-c2cn[nH]c2)c2scc(-c3ccc4c(c3)CCN4C(=O)Cc3ccccc3)c12 [GSK2593067] | 0% | 92.6% | 0% | 1% | 4% | 0% | 94% | 0% | 0% | 4% |
| CCNc1nccc(-c2c(-c3ccc(F)cc3)ncn2C2CCN(C)CC2)n1 | 0% | 0% | 39% | 70% | 66% | 0% | 0% | 0% | 0% | 0% |

| SMILES | %Inh (HASPIN) | %Inh (HCK) | %Inh (HIPK1) | %Inh (HIPK2) | %Inh (HIPK3) | %Inh (HIPK4) | %Inh (HPK1) | %Inh (HUNK) | %Inh (ICK) | %Inh (IGF1R) |
| --- | --- | --- | --- | --- | --- | --- | --- | --- | --- | --- |
| Cc1ccc(NC(=O)c2cccc(N3CCCCC3)c2)cc1-c1ccc(C(=O)NCC2CC2)cc1 [GSK1917008] | 0% | 0% | 0% | 0% | 14% | 17% | 38% | 0% | 23% | 9% |
| Cc1ccc(Nc2ccnc(Nc3ccc(C)c(F)c3)n2)cc1O.Cl [GW582868] | 10% | 29% | 0% | 0% | 0% | 4% | 30% | 0% | 2% | 0% |
| Cc1cccc(Nc2nc(N[C@H]3CCCC[C@H]3N)ncc2C(N)=O)c1.Cl [GSK986310] | 18% | 0% | 0% | 0% | 21% | 0% | 79% | 0% | 16% | 0% |
| CS(=O)(=O)c1cccc(CNc2nc(Nc3ccc4c(c3)CCC(=O)N4)ncc2C(F)(F)F)c1 | 0% | 0% | 31% | 3% | 0% | 22% | 41% | 0% | 0% | 5% |
| Cc1cc(-c2ccnc(Nc3cccc(C#N)c3)n2)cc(C)c1O [GSK1440913] | 60% | 0% | 98.3% | 98.9% | 98.2% | 88% | 65% | 43% | 79% | 0% |
| N#CC1(c2cccc(C(=O)Nc3cccc(Oc4ccc5nc(NC(=O)C6CC6)sc5n4)c3)c2)CC1 | 38% | 98.3% | 6% | 0% | 0% | 78% | 40% | 32% | 0% | 0% |
| O=C(Nc1n[nH]c2cc(-c3cccs3)ccc12)C1CC1 [SB-731284] | 0% | 0% | 37% | 4% | 63% | 6% | 0% | 0% | 78% | 0% |
| Cn1cc(-c2ccc3c(c2)CCN3C(=O)Cc2cc(F)cc(F)c2F)c2c(N)ncnc21 [GSK2634140] | 32% | 0% | 0% | 0% | 15% | 0% | 57% | 12% | 0% | 21% |
| Cc1ccc(NC(=O)c2ccc(Cl)c(Cl)c2)cc1-c1ccc(C(=O)Nc2ccncc2)cc1 [GSK1398460] | 0% | 9% | 0% | 0% | 17% | 0% | 40% | 25% | 0% | 19% |
| CC(C)c1nc(-c2ccc(F)c(NS(=O)(=O)c3c(F)cccc3F)c2)c(-c2ccnc(Nc3ccc(N4CCOCC4)nc3)n2)s1 [GSK1804250] | 18% | 98.4% | 17% | 0% | 30% | 72% | 56% | 7% | 0% | 8% |
| CSc1ccc(NC2=C(c3ccc(Cl)cc3)C(=O)NC2=O)cc1 [SB-317658] | 0% | 32% | 2% | 3% | 7% | 6% | 9% | 4% | 19% | 3% |
| COc1ccc(C)c(Nc2ccnc(Nc3ccc(-c4cnc[nH]4)cc3)n2)c1.Cl [GW784041] | 0% | 63% | 48% | 0% | 0% | 30% | 0% | 0% | 0% | 12% |
| NCCC(NC(=O)c1cc(Br)c(-c2ccnc3[nH]ccc23)s1)c1ccccc1.O=C(O)C(F)(F)F.O=C(O)C(F)(F)F (stereo not drawn) [GSK1307810] | 97.6% | 0% | 53% | 9% | 67% | 93.3% | 69% | 0% | 0% | 0% |
| CN(c1ccc(NC(=O)N2CCN(CCCN3CCOCC3)CC2)cc1)c1ccnc(Nc2ccc(CS(C)(=O)=O)cc2)n1.Cl [GW830899] | 0% | 12% | 45% | 0% | 0% | 20% | 47% | 0% | 95.9% | 1% |
| COC(=O)Nc1nc2cc(Oc3ccc(NC(=O)Nc4cccc(SC)c4)cc3)ccc2[nH]1.Cl [GW697999] | 0% | 12% | 5% | 0% | 1% | 36% | 30% | 28% | 0% | 5% |
| Cc1ccc(C)c(NC(=O)Nc2ccc(C)c(-c3ccc(C(=O)Nc4ccncc4)cc3)c2)c1 [GSK1398473] | 0% | 92.4% | 0% | 0% | 12% | 0% | 36% | 0% | 8% | 0% |
